# Assay results as given in PubChem BioAssay (NCI).
# This is part of a sample that, as a whole, favours compounds with a hit. Of some 79,000 tested, about 15% had one in any assay. Activity calls are given as the source filed them. Cut-off read from the data, not from the text of the source: active = growth inhibition above about 70%; inactive = the rest.
# Test: NCI Yeast Anticancer Drug Screen. Data for the bub3 strain (AID 167)
# Conditions: S. cerevisiae bub3 mutant strain, at 50.0 µM, active compounds read high
# Summary of the method: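 Growth of a checkpoint-deficient yeast mutant is measured after compound exposure. Values represent inhibition relative to vehicle.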
row,SMILES,growth inhibition
1,Nc1cn[nH]c(=O)n1,10.4% (inactive)
2,O=C(O)C1(NO)CCCCC1,-12.6% (inactive)
3,O=S(=O)(N1CCCCC1)N1CCCCC1,10.2% (inactive)
4,O=C(Cc1ccccc1)Nc1cccc2ccccc12,22.9% (inactive)
5,Nc1ccc(C(=O)Nc2ccc3c(ccc4ccccc43)c2)cc1,-12.9% (inactive)
6,O=S1(=O)OCOS(=O)(=O)OCO1,-13.8% (inactive)
7,Cc1ccc(S(=O)(=O)n2ccnc2)cc1,11.7% (inactive)
8,Cc1cnc(N)s1,-11.2% (inactive)
9,CC(C)CC1NC(=O)C(C(C)C)NC(=O)CC(C)COC(=O)C(CC(C)C)N(C)C(=O)C(C(C)C)NC(=O)C(C(C)C)OC1=O (centres undefined),8.1% (inactive)
10,O=C(c1nc2ccccc2[nH]1)N1CCN(c2ccccc2)CC1,1.35% (inactive)
11,CSC1=Nc2ccccc2N=C(c2ccccc2)C1,44.8% (inactive)
12,O=[N+]([O-])C1C=Nc2ccccc2N=C1,5% (inactive)
13,O=C(CO)c1ccc(-c2ccccc2)cc1,4.95% (inactive)
14,Nc1c(S(=O)(=O)O)cc(Br)c2c1C(=O)c1ccccc1C2=O,45.8% (inactive)
15,COc1cc(C(O)C(CO)Oc2c(OC)cc(C3OCC4C(c5cc(OC)c(O)c(OC)c5)OCC34)cc2OC)ccc1O (centres undefined),-6.7% (inactive)
16,N#CC(C(=O)C(=O)Nc1cccc(C(F)(F)F)c1)c1c(Cl)cccc1Cl (centres undefined),-1.7% (inactive)
17,CC(=O)SC1CC2CCC1C2 (centres undefined),-19.7% (inactive)
18,CNc1ccn(C2OC(CO)C(O)C2O)c(=O)n1 (centres undefined),10.1% (inactive)
19,Cc1c2n(c(=O)[nH]c1=O)C1OC(CO)C(N=[N+]=[N-])C1O2 (centres undefined),-39.2% (inactive)
